In all, about 5,500 compounds went through this assay and about 2,000 (36%) were called active. Inconclusive results (about 18%) are left out. Some of the results follow. A number with no mark means an inactive call. Cut-off read from the data, not from the text of the source: active = normalized growth mostly below about 0.91 (no sharp cut-off); inconclusive = no clear call, values can overlap the other calls; inactive = mostly above about 0.92.
Test: chemical genetic growth profiling, strain panel (AID 1159580);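 note: tested at 20 µM; growth read once vehicle control cultures reached saturation at 30 °C; 1 = growth at the plate median or of vehicle wells; lower values mean less growth of the strain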
Details: growth OD

Cc1ccc(SC(=O)c2cccnc2Oc2ccccc2)cc1
normalized growth (S. cerevisiae deletion strains, locus YAL013W, strain DEP1, hits give low values): 0.972 | normalized growth (S. cerevisiae deletion strains, locus YBR229C, strain ROT2, hits give low values): 0.988 | normalized growth (S. cerevisiae deletion strains, locus YCL061C, strain MRC1, hits give low values): 0.989 | normalized growth (S. cerevisiae deletion strains, locus YDL101C, strain DUN1, hits give low values): 1.03 | normalized growth (S. cerevisiae deletion strains, locus YDL134C, strain PPH21, hits give low values): 0.983 | normalized growth (S. cerevisiae deletion strains, locus YDR150W, strain NUM1, hits give low values): 1.02 | normalized growth (S. cerevisiae deletion strains, locus YEL061C, strain CIN8, hits give low values): 0.965 | normalized growth (S. cerevisiae deletion strains, locus YGR078C, strain PAC10, hits give low values): 0.992 | normalized growth (S. cerevisiae deletion strains, locus YHR030C, strain SLT2, hits give low values): 0.815 | normalized growth (S. cerevisiae deletion strains, locus YHR087W, strain rtc3, hits give low values): 0.953 | normalized growth (S. cerevisiae deletion strains, locus YJL187C, strain SWE1, hits give low values): 0.98 | normalized growth (S. cerevisiae deletion strains, locus YJR043C, strain POL32, hits give low values): 0.992 | normalized growth (S. cerevisiae deletion strains, locus YJR075W, strain HOC1, hits give low values): 0.985 | normalized growth (S. cerevisiae deletion strains, locus YLR039C, strain RIC1, hits give low values): 0.723 (active) | normalized growth (S. cerevisiae deletion strains, locus YLR058C, strain SHM2 (second series), hits give low values): 0.992 | normalized growth (S. cerevisiae deletion strains, locus YLR085C, strain ARP6, hits give low values): 0.818 | normalized growth (S. cerevisiae deletion strains, locus YLR262C, strain YPT6, hits give low values): 0.679 (active) | normalized growth (S. cerevisiae deletion strains, locus YML094W, strain GIM5, hits give low values): 0.949 | normalized growth (S. cerevisiae deletion strains, locus YMR219W, strain ESC1, hits give low values): 0.993 | normalized growth (S. cerevisiae deletion strains, locus YMR263W, strain SAP30, hits give low values): 0.984 | normalized growth (S. cerevisiae deletion strains, locus YNL153C, strain GIM3, hits give low values): 0.982 | normalized growth (S. cerevisiae deletion strains, locus YNL298W, strain CLA4 (second series), hits give low values): 0.925 | normalized growth (S. cerevisiae deletion strains, locus YNL322C, strain KRE1, hits give low values): 0.983 | normalized growth (S. cerevisiae deletion strains, locus YNR030W, strain Alg12, hits give low values): 0.91 | normalized growth (S. cerevisiae deletion strains, locus YPL055C, strain LGE1, hits give low values): 0.939 | normalized growth (S. cerevisiae deletion strains, locus YPL241C, strain CIN2, hits give low values): 0.94 | normalized growth (S. cerevisiae deletion strains, locus YPR135W, strain CTF4, hits give low values): 0.723 | normalized growth (S. cerevisiae strains, strain wild type, hits give low values): 0.952

Reference: PubChem BioAssay AID1159580 (chemical genetic matrix, 2015)
